Screens (PubChem)
Rab9 prom act = qHTS Assay for Rab9 Promoter Activators | Huh7 Rab9 promoter-luciferase reporter, luminescence, 24 h | Potency, µM (highest dose often 9.22 µM), for the others: at the top dose activation, negative = inhibition, hits mostly activators | hit rate 2.8% among 320,000 | AID 485297, 2010; note: % of control where 0% means no effect; nearly all actives have a fitted effect of over 60% in size
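Cell-based reporter: Huh7 stable for Rab9 promoter-driven luciferase, plated in reduced-serum medium with 10% FBS at 1500 cells/well, compound-treated 24 h at 37 °C, luminescence read after 10 min reagent.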
ELG1 genotoxic = qHTS screen for small molecules that induce genotoxicity in human embryonic kidney (HEK293T) cells expressing luciferase-tagged ELG1. HEK293T ELG1-luciferase reporter, luminescence, 16 h. Potency, µM (titrated, usually from 46 µM), for the others: top-dose activity change, positive = activation, usual class: activators. hit rate 1.3% among 330,000. AID 504466, 2011; note: % of control where 0% means no effect; nearly all actives have a fitted effect of over 60% in size
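Genotoxicity was scored as increased ELG1-luciferase reporter signal, measured by ONE-Glo luminescence (30 min, room temperature). Compound or vehicle exposure of the HEK293T reporter cells lasted 16 hr at 37°C.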
NPC1 promoter act = qHTS Assay for NPC1 Promoter Activators | Huh7 NPC1 promoter luciferase reporter, 24 h | Potency, µM (titrated, usually from 9.22 µM), without a hit: at the top dose activation, usual class: activators | hit rate 2.4% among 320,000 | AID 485313, 2010; note: % of control where 0% means no effect; nearly all actives have a fitted effect of over 60% in size
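Readout is luciferase luminescence, reflecting NPC1 promoter activation in stably transfected Huh7 cells after 24 h compound exposure at 37 °C in reduced-serum medium with 10% FBS.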
FLuc modulator = qHTS profiling assay for firefly luciferase inhibitor/activator using purifed enzyme and Km concentrations of substrates (counterscreen for miR-21 project); Luciferin 4-monooxygenase (Photinus pyralis), P08659; purified FLuc, Km substrates, luminescence inhibition; Potency, µM (series often up to 57.5 µM), for inactives: at the highest dose activity change, negative = inhibition, most hits filed as inhibitors; hit rate 6.9% among 360,000; AID 588342, 2011;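 note: plate controls were vehicle for no effect and reference inhibitor for full effect; nearly all actives have a fitted effect of over 55% in size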
Target sequence (P08659 whole entry, looked up): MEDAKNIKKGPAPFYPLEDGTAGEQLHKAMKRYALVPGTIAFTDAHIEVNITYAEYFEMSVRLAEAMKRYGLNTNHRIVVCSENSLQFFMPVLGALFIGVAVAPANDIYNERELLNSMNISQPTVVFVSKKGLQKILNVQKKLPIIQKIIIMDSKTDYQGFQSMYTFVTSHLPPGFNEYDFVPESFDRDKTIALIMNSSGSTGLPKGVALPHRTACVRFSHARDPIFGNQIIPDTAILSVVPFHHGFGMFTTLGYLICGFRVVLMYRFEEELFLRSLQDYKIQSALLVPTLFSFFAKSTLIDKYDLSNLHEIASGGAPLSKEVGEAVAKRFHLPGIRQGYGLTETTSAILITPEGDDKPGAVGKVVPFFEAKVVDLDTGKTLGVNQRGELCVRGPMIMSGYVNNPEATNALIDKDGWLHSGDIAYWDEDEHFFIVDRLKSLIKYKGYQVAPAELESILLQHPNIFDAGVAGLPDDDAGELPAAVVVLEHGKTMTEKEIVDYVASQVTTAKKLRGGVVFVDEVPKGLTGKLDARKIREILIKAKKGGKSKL
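Biochemical qHTS of compounds, final roughly 60 µM downward over six points, against 10 nM purified firefly luciferase using Km concentrations of substrates (10 uM D-luciferin, 10 uM ATP) in Tris acetate pH 7.5 buffer; luminescence output.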
Luc counter = Counterscreen for Luciferase (Kinase-Glo TM) Inhibition; Kinase-Glo luciferase, ATP luminescence, 8 min; Potency, µM (titrated, usually from 38.3 µM), inactives show top-dose activity change, negative = inhibition, actives largely listed as inhibitors; hit rate 0.28% among 200,000; AID 1379, 2008; note: % is set by controls: 0 for no effect and ±100 for the full control effect; nearly all actives have a fitted effect of over 60% in size
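Recombinant Kinase-Glo luciferase, 10 uM ATP (linear range), luciferin; imidazole pH 7.2 / KCl / MgCl2 / Tween / BSA buffer; 8 min RT; luminescence.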
SMN2 splice enh = qHTS Assay for Enhancers of SMN2 Splice Variant Expression; HEK293 SMN2-luciferase splicing reporter, luminescence, 30-36 h; hit rate 2.8% among 210,000; Potency, µM (highest dose often 46.1 µM), for the others: top-dose activity change, positive = activation, usual class: activators; AID 1458, 2008; note: % of control where 0% means no effect; nearly all actives have a fitted effect of over 55% in size
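HEK293 cells carry an SMN2 […]–luciferase reporter in which exon 7 inclusion puts luciferase in frame. Cells were plated 10-12 h before compound addition, then incubated 30-36 h at 37C. ONE-Glo luminescence was read; sodium butyrate at 4.5 mM final served as control.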
Active calls of the source: *; ? = inconclusive; / = no result given. The list is not random: actives were taken first. Their share in the collection is about 7.4%. Calls come from the whole dose curve; as a rule, active = well fitted curve in the direction sought with a large enough effect; inconclusive = small, poorly fitted or top-dose-only effect, or another doubt; inactive = no such curve, though single readings can be large; an effect the other way counts as inactive or inconclusive. Potency is the fitted concentration of half-maximal effect.

SMILES | Rab9 prom act | ELG1 genotoxic | NPC1 promoter act | FLuc modulator | Luc counter | SMN2 splice enh
COc1ccc(NC(=O)c2cnc3sccn3c2=O)cc1 | 2.51µM* | 4.11µM* | ? | ? | -2.1% | 14.1µM*
Cc1cc(C)c(Nc2ncccc2C(=O)O)c(C)c1 | -13.3% | 1.9% | 0.2% | -12.2% | -2.5% | /
COc1ccc(-c2coc3cc(O)ccc3c2=O)c(OC)c1 | / | / | / | / | -2.4% | -0.9%
CCCNC(=O)/C=C/c1ccc(C(C)C)cc1 | 27.9% | ? | 21.8% | 16.9µM* | -2.7% | ?
COc1ccccc1NC(=O)c1nc(SCc2ccc(F)cc2)ncc1Cl | / | / | / | 4.6% | / | -5.2%
COC(=O)CCn1cnc2onc(-c3cc(F)cc(F)c3)c2c1=O | / | / | / | -11.5% | / | -9.7%
O=C(Nc1ccccc1F)C(=O)Nc1cccc2ccccc12 | 2.82µM* | ? | ? | ? | / | /
O=C1C(C2=NC(C(=O)O)C3C(=O)N(c4ccc(Cl)cc4)C(=O)C23)=C(O)c2ccccc21 (stereo not given) | 9.7% | 2.8% | -3.7% | 6.75µM* | -12.4% | -2.7%
COC(=O)c1ccccc1NC(=O)c1ccc(COc2ccc3c(c2)CCC3)cc1 | 9.3% | 3.9% | 15.2% | ? | 1.2% | -2.3%
COc1cc(/C=C2\SC(=S)N(c3cccnc3)C2=O)ccc1O | -2.2% | 0.9% | -3.2% | -6.7% | / | /
Cc1cc(/C=C(\C#N)c2nc3ccccc3[nH]2)c(C)n1C | 2.24µM* | ? | 3.55µM* | 0.953µM* | -15.0% | 11.2µM*
COc1ccc(-c2cc3c(nn2)-c2ccccc2C3=O)cc1 | 0.1µM* | -7.7% | ? | 0.169µM* | 5.01µM* | 1.12µM*
CCCC(=O)Nc1ccc(NC(=O)c2ccccn2)cn1 | 2.82µM* | ? | 2.24µM* | 13.5µM* | / | /
COc1ccc(NC(=O)c2cc3c(=O)n(Cc4cccnc4)ccc3nc2C)c(OC)c1 | / | / | / | 2.4% | / | /
CCC1CCC(C(=O)NC(C(=O)NCCN(CC(C)C)CC(C)C)C(C)C)CC1 (stereo not given) | / | / | / | 2.3% | / | -1.4%
O=C(CCCN1C(=O)/C(=C\c2cccs2)SC1=S)Nc1ccc(C(=O)O)cc1 | -1.4% | -13.3% | -1.8% | ? | -1.8% | -0.9%
Cc1cc(C)cc(N2Cc3ccccc3C2)c1 | 3.8% | 13.2% | -0.4% | -3.9% | 1.4% | 4.2%
COc1cc(C(=O)Nc2ccc(C(F)(F)F)cc2)ccc1OCC(=O)N1CCOCC1 | 20.2% | 0.4% | 16.6% | 6.75µM* | / | /
Cc1cc(C)c(NC(=O)CSc2nc(C)cc(C)c2C#N)c(C)c1 | / | / | / | 0.4% | / | -4.2%
CCC(=O)Nc1ccc(NC(=O)c2oc3ccccc3c2C)cc1 | -9.4% | 9.0% | -5.3% | 5.36µM* | / | /
CC(=O)CSc1ccc(-c2nc3ccccc3[nH]2)cn1 | 0.708µM* | ? | 0.562µM* | 4.26µM* | / | /
Cc1cccc2c1cnn2C(=O)Nc1ccccc1Cl | ? | ? | ? | 1.69µM* | / | /
Cc1nn(C)c2c1c(-c1ccccc1)cc(=O)n2Cc1ccccc1C#N | / | / | / | -19.9% | / | /
COc1ccc(OCc2cc(C(=O)NCC3CCCCO3)no2)c(Cl)c1 (stereo not given) | 3.98µM* | ? | ? | ? | / | /
CNC(=O)c1ccc(Nc2nnc(-c3ccc(C)c(S(=O)(=O)NC(C)(C)C)c3)c3ccccc23)cc1 | / | / | / | -5.2% | / | 4.6%
COc1ccc([C@H]2[C@H](C(=O)OC(C)(C)C)N3N=Cc4ccccc4C3C23C(=O)c2ccccc2C3=O)cc1OC (stereo not given in full) | -1.5% | -2.1% | -0.1% | 15.1µM* | -3.4% | 10.0%
CNc1nnc(-c2ccc(N(C)C)cc2)s1 | 0.447µM* | ? | 0.562µM* | 2.13µM* | -12.3% | 2.82µM*
